# Data: the supplement of paper PMC4466140
# Key:
# Assay in all cases: SPOT peptide array binding signal intensity (averaged, normalized) (arbitrary units (background-subtracted, floor 0; scale differs between SH3 domains)); higher = stronger binding of the SH3 domain to the peptide
# [1] = biological target: AgAbp1
# In short: (§1)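 GST-SH3 fusions from four yeast species, purified on glutathione Sepharose, were incubated at 10 μg/ml overnight at 4°C on membranes of synthetic 15-mer peptides in which cysteines were replaced with serines. Binding signal is the normalized, background-subtracted spot intensity averaged over replicates, in domain-specific arbitrary units.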
# [2] = biological target: AgBbc1
# In short: as §1
# [3] = biological target: AgBem1-D1
# In short: as §1
# [4] = biological target: AgBzz1-D1
# In short: as §1
# [5] = biological target: AgBzz1-D2
# In short: as §1
# [6] = biological target: AgCyk3
# In short: as §1
# [7] = biological target: AgFus1
# In short: as §1
# [8] = biological target: AgHof1
# In short: as §1
# [9] = biological target: AgHse1
# In short: as §1
# [10] = biological target: AgLsb1
# In short: as §1
# [11] = biological target: AgLsb4
# In short: as §1
# [12] = biological target: AgMyo5
# In short: as §1
# [13] = biological target: AgNbp2
# In short: as §1
# [14] = biological target: AgRvs167
# In short: as §1
# [15] = biological target: AgSho1
# In short: as §1
# [16] = biological target: AgSla1-D1-D2
# In short: as §1
# [17] = biological target: AgSla1-D3
# In short: as §1
# [18] = biological target: CaAbp1-D1
# In short: as §1
# [19] = biological target: CaAbp1-D2
# In short: as §1
# [20] = biological target: CaBbc1
# In short: as §1
# [21] = biological target: CaBem1-D1
# In short: as §1
# [22] = biological target: CaBzz1-D1
# In short: as §1
# [23] = biological target: CaBzz1-D2
# In short: as §1
# [24] = biological target: CaCyk3
# In short: as §1
# [25] = biological target: CaFus1
# In short: as §1
# [26] = biological target: CaHof1
# In short: as §1
# [27] = biological target: CaHse1
# In short: as §1
# [28] = biological target: CaLsb1
# In short: as §1
# [29] = biological target: CaLsb4
# In short: as §1
# [30] = biological target: CaMyo5
# In short: as §1
# [31] = biological target: CaNbp2
# In short: as §1
# [32] = biological target: CaRvs167
# In short: as §1
# [33] = biological target: CaRvs167-3
# In short: as §1
# [34] = biological target: CaSho1
# In short: as §1
# [35] = biological target: CaSla1-D1-D2
# In short: as §1
# [36] = biological target: CaSla1-D3
# In short: as §1
# [37] = biological target: ScAbp1
# In short: as §1
# [38] = biological target: ScBbc1
# In short: as §1
# [39] = biological target: ScBem1-D1
# In short: as §1
# [40] = biological target: ScBzz1-D1
# In short: as §1
# [41] = biological target: ScBzz1-D2
# In short: as §1
# [42] = biological target: ScCyk3
# In short: as §1
# [43] = biological target: ScFus1
# In short: as §1
# [44] = biological target: ScHof1
# In short: as §1
# [45] = biological target: ScHse1
# In short: as §1
# [46] = biological target: ScLsb1
# In short: as §1
# [47] = biological target: ScLsb2
# In short: as §1
# [48] = biological target: ScLsb3
# In short: as §1
# [49] = biological target: ScLsb4
# In short: as §1
# [50] = biological target: ScMyo3
# In short: as §1
# [51] = biological target: ScMyo5
# In short: as §1
# [52] = biological target: ScNbp2
# In short: as §1
# [53] = biological target: ScPex13
# In short: as §1
# [54] = biological target: ScRvs167
# In short: as §1
# [55] = biological target: ScSho1
# In short: as §1
# [56] = biological target: ScSla1-D1-D2
# In short: as §1
# [57] = biological target: ScSla1-D3
# In short: as §1
# [58] = biological target: SpAbp1-D1
# In short: as §1
# [59] = biological target: SpBbc1
# In short: as §1
# [60] = biological target: SpBzz1-D1
# In short: as §1
# [61] = biological target: SpBzz1-D2
# In short: as §1
# [62] = biological target: SpCyk3
# In short: as §1
# [63] = biological target: SpHof1
# In short: as §1
# [64] = biological target: SpHof1-2
# In short: as §1
# [65] = biological target: SpHof1-3
# In short: as §1
# [66] = biological target: SpHse1
# In short: as §1
# [67] = biological target: SpLsb1
# In short: as §1
# [68] = biological target: SpLsb4
# In short: as §1
# [69] = biological target: SpMyo1
# In short: as §1
# [70] = biological target: SpNbp2
# In short: as §1
# [71] = biological target: SpPex13
# In short: as §1
# [72] = biological target: SpRvs167
# In short: as §1
# [73] = biological target: SpSla1-D1-D2
# In short: as §1
# [74] = biological target: SpSla1-D3
# In short: as §1
binder,measurement,setting,value
FSRRQSMDIPSKNRN,SPOT peptide array binding signal intensity,[1],114
same,SPOT peptide array binding signal intensity,[2],69.8
same,SPOT peptide array binding signal intensity,[3],557
same,SPOT peptide array binding signal intensity,[4],33
same,SPOT peptide array binding signal intensity,[5],78.5
same,SPOT peptide array binding signal intensity,[6],3
same,SPOT peptide array binding signal intensity,[7],248
same,SPOT peptide array binding signal intensity,[8],67.5
same,SPOT peptide array binding signal intensity,[9],550
same,SPOT peptide array binding signal intensity,[10],15
same,SPOT peptide array binding signal intensity,[11],24
same,SPOT peptide array binding signal intensity,[12],16
same,SPOT peptide array binding signal intensity,[13],660
same,SPOT peptide array binding signal intensity,[14],4.17
same,SPOT peptide array binding signal intensity,[15],115
same,SPOT peptide array binding signal intensity,[16],54
same,SPOT peptide array binding signal intensity,[17],11
same,SPOT peptide array binding signal intensity,[18],266
same,SPOT peptide array binding signal intensity,[19],313
same,SPOT peptide array binding signal intensity,[20],384
same,SPOT peptide array binding signal intensity,[21],686
same,SPOT peptide array binding signal intensity,[22],475
same,SPOT peptide array binding signal intensity,[23],308
same,SPOT peptide array binding signal intensity,[24],25
same,SPOT peptide array binding signal intensity,[25],602
same,SPOT peptide array binding signal intensity,[26],0.5
same,SPOT peptide array binding signal intensity,[27],225
same,SPOT peptide array binding signal intensity,[28],4
same,SPOT peptide array binding signal intensity,[29],412
same,SPOT peptide array binding signal intensity,[30],47.8
same,SPOT peptide array binding signal intensity,[31],1460
same,SPOT peptide array binding signal intensity,[32],96.7
same,SPOT peptide array binding signal intensity,[33],1.75
same,SPOT peptide array binding signal intensity,[34],691
same,SPOT peptide array binding signal intensity,[35],982
same,SPOT peptide array binding signal intensity,[36],552
same,SPOT peptide array binding signal intensity,[37],74
same,SPOT peptide array binding signal intensity,[38],34
same,SPOT peptide array binding signal intensity,[39],88.5
same,SPOT peptide array binding signal intensity,[40],48
same,SPOT peptide array binding signal intensity,[41],102
same,SPOT peptide array binding signal intensity,[42],8.5
same,SPOT peptide array binding signal intensity,[43],405
same,SPOT peptide array binding signal intensity,[44],2
same,SPOT peptide array binding signal intensity,[45],566
same,SPOT peptide array binding signal intensity,[46],56.8
same,SPOT peptide array binding signal intensity,[47],1
same,SPOT peptide array binding signal intensity,[48],350
same,SPOT peptide array binding signal intensity,[49],126
same,SPOT peptide array binding signal intensity,[50],41.5
same,SPOT peptide array binding signal intensity,[51],13
same,SPOT peptide array binding signal intensity,[52],846
same,SPOT peptide array binding signal intensity,[53],586
same,SPOT peptide array binding signal intensity,[54],70.5
same,SPOT peptide array binding signal intensity,[55],458
same,SPOT peptide array binding signal intensity,[56],1260
same,SPOT peptide array binding signal intensity,[57],851
same,SPOT peptide array binding signal intensity,[58],118
same,SPOT peptide array binding signal intensity,[59],17
same,SPOT peptide array binding signal intensity,[60],573
YVRRRPRVRLEPLLS,SPOT peptide array binding signal intensity,[31],887
same,SPOT peptide array binding signal intensity,[32],23.8
same,SPOT peptide array binding signal intensity,[33],82.6
same,SPOT peptide array binding signal intensity,[34],898
same,SPOT peptide array binding signal intensity,[35],114
same,SPOT peptide array binding signal intensity,[36],5.25
same,SPOT peptide array binding signal intensity,[37],128
same,SPOT peptide array binding signal intensity,[38],24.8
same,SPOT peptide array binding signal intensity,[39],46.5
same,SPOT peptide array binding signal intensity,[40],58.5
same,SPOT peptide array binding signal intensity,[41],117
same,SPOT peptide array binding signal intensity,[42],79.5
same,SPOT peptide array binding signal intensity,[43],706
same,SPOT peptide array binding signal intensity,[44],0.5
same,SPOT peptide array binding signal intensity,[45],2260
same,SPOT peptide array binding signal intensity,[46],22.5
same,SPOT peptide array binding signal intensity,[47],8
same,SPOT peptide array binding signal intensity,[48],558
same,SPOT peptide array binding signal intensity,[49],29.5
same,SPOT peptide array binding signal intensity,[50],6.25
same,SPOT peptide array binding signal intensity,[51],3
same,SPOT peptide array binding signal intensity,[52],548
same,SPOT peptide array binding signal intensity,[53],18.2
same,SPOT peptide array binding signal intensity,[54],30.8
same,SPOT peptide array binding signal intensity,[55],1070
same,SPOT peptide array binding signal intensity,[56],309
same,SPOT peptide array binding signal intensity,[57],29.9
same,SPOT peptide array binding signal intensity,[58],252
same,SPOT peptide array binding signal intensity,[59],23.2
same,SPOT peptide array binding signal intensity,[60],125
same,SPOT peptide array binding signal intensity,[61],4.62
same,SPOT peptide array binding signal intensity,[62],2
same,SPOT peptide array binding signal intensity,[63],97.6
same,SPOT peptide array binding signal intensity,[64],29.5
same,SPOT peptide array binding signal intensity,[65],256
same,SPOT peptide array binding signal intensity,[66],834
same,SPOT peptide array binding signal intensity,[67],7.88
same,SPOT peptide array binding signal intensity,[68],254
same,SPOT peptide array binding signal intensity,[69],5.25
same,SPOT peptide array binding signal intensity,[70],673
same,SPOT peptide array binding signal intensity,[71],61.8
same,SPOT peptide array binding signal intensity,[72],23
same,SPOT peptide array binding signal intensity,[73],9
same,SPOT peptide array binding signal intensity,[74],87
